The sequences below were run against GPR35 (assay: pooled miR-30 sensor sort-seq; sequence = guide strand). Details: shRNA.
Sequence TGGAGTTGAAATTGTGCCGGGT has a sensor-assay potency score (higher = more potent) of 0.0323. TAGAAGCCCAGCTTGATCGCTG was tested, and the sensor-assay potency score (higher = more potent) was 0.371. Work on TTTGTGGGCCTTAGCACTGGGA yielded a sensor-assay potency score (higher = more potent) of -1.13. Sequence ATGTAGTAGTAGCAGATGGCGT has a sensor-assay potency score (higher = more potent) of -1.53. With TAGCAGATGGCGTCCAGGCAGC the sensor-assay potency score (higher = more potent) was -1.38. ATGGAGTTGAAATTGTGCCGGG was tested, and the sensor-assay potency score (higher = more potent) was -0.394. Sequence TGTAGTAGTAGCAGATGGCGTC has a sensor-assay potency score (higher = more potent) of 0.146. For TTGGCCATGTAGTAGTAGCAGA, the sensor-assay potency score (higher = more potent) was -0.948. Work on TTGGCATCTGAGAGCTTGCTGG yielded a sensor-assay potency score (higher = more potent) of -1.04. With TTGCTGGTTATGTACAGGGCGC the sensor-assay potency score (higher = more potent) was -1.43. In the case of TTTTGTGGGCCTTAGCACTGGG, the sensor-assay potency score (higher = more potent) is reported as -0.0303. With TAGGCGTAGAAGCCCAGCTTGA the sensor-assay potency score (higher = more potent) was -1.67.

What follows are sequences tested against GPR3 in the same assay as above. Details: shRNA.
TTGGAAGAGGAACAGCAGCAGC showed a sensor-assay potency score (higher = more potent) of -1.16. Work on TAGCTCAGAAATTCAAACGTAA yielded a sensor-assay potency score (higher = more potent) of 0.128. Sequence TTGTACAGAGAAAGGTAGCGGT has a sensor-assay potency score (higher = more potent) of 0.0257. TAGAACTCCAGAACCAGCTGGG was tested, and the sensor-assay potency score (higher = more potent) was 0.254. Sequence TATATGTGCATATATAATCTTT has a sensor-assay potency score (higher = more potent) of -0.621. Work on TAGACAGTGAAGGGCAACCAGC yielded a sensor-assay potency score (higher = more potent) of -1.54. In the case of TGACTAATCTCTCTGACTCTTT, the sensor-assay potency score (higher = more potent) is reported as -0.512. TAAATAGACACTGTCTTTGTAT showed a sensor-assay potency score (higher = more potent) of 0.00652. TTGTCTCTGAATAGTAGGTGAG gave a sensor-assay potency score (higher = more potent) of -1.17. With TAGAGCTGCAGCATGATGCCAA the sensor-assay potency score (higher = more potent) was -0.00504. TAGGGATCTGAACAGAACCTTG showed a sensor-assay potency score (higher = more potent) of -1.54.

Reference: the OligoGym collection
